According to the supplement of paper PMC11417369:
± gives the standard deviation of the averaged measurements. Whole data set: some 25,000 sequences, median “ln(normalized median fluorescence intensity)” near 10, cut for the highest 2% near 12. The sample as a whole holds a higher share of the highest values than the screen did.

Each sequence was assayed on PfAP2-G AP2 domain (GST-tagged) (assay: gcPBM binding intensity (ln(normalized median fluorescence intensity)); higher = stronger DNA binding).
How it was run: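 Probes on an Agilent 4 × 180k array were primer-extended, double-stranded and 36 bp long, taken from intergenic genomic regions, with negative controls added. GST-tagged P. falciparum DNA-binding domains from E. coli, about 25 μg on average, were applied to the array for 1 h in 1× PBS containing 1% milk, 0.2 mg/ml BSA, 0.5% salmon testes DNA and 0.03% Triton X-100. Binding intensity, obtained after Alexa488 anti-GST antibody detection and a 488 nm scan, is the highest Masliner-normalised natural-log median intensity across replicate spots of either probe orientation.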
For “ATATATACGTATGAATGTATATTTGTTTGATTTTTT [CACACA_negctrl_site835]”, the “gcPBM binding intensity (ln)” value was 9.88 ± 0.12.
With “ACCTTAAATAATACATGTACAAAAAAATTTATAATA [XGTACX_site1043]” the “gcPBM binding intensity (ln)” value was 11 ± 0.49.
“ATATATCATCATGTATGTACACACATACATATATTA [XGTACX_site2814]” was tested, and the “gcPBM binding intensity (ln)” value was 11.2 ± 0.74.
“TATATATATATATATGTACACACATATATACCTTTC [CACACA_site8854]” was tested, and the “gcPBM binding intensity (ln)” value was 11.3 ± 0.71.
“TGTCTTTAAATTTCTCAACACACAGTTATAAAAAAT [CACACA_site8930]” was tested, and the “gcPBM binding intensity (ln)” value was 9.94 ± 0.099.
“TTTAAAGTAATAAAGTGTACAAAAATAAATTCAGCT [XGTACX_site8651]” was tested, and the “gcPBM binding intensity (ln)” value was 11.2 ± 0.67.
With “TTATATTTATTTATTTGTACATATTTTTTTTTATAT [XGTACX_site1669]” the “gcPBM binding intensity (ln)” value was 11.2 ± 0.67.
For “TATATAATATTACGTTGTACACTTTAATCTCCCTTC [XGTACX_site5577]”, the “gcPBM binding intensity (ln)” value was 11.1 ± 0.7.
“TATATCATAAAAAATTGTACATATATATATTATATA [XGTACX_site6726]” was tested, and the “gcPBM binding intensity (ln)” value was 11 ± 0.69.
“ATATTTATAATTTTTTGTACACATTTTTTAAAGATA [XGTACX_site1784]” was tested, and the “gcPBM binding intensity (ln)” value was 11.4 ± 0.9.
In the case of “TACACCCACCCACATACACACACATACACATATATA [CACACA_site8503]”, the “gcPBM binding intensity (ln)” value is reported as 10.3 ± 0.35.
In the case of “AAAGGTGTATATAATACACACGTGTGATTAAAATTG [CACACA_site8104]”, the “gcPBM binding intensity (ln)” value is reported as 10.13 ± 0.064.
With “CTTATTTAAGAGTATGAACACACATCATACACATAT [CACACA_site9205]” the “gcPBM binding intensity (ln)” value was 10.3 ± 0.23.
“AAAAAAAAAAAAAAAAGTACATATATTATATATATA [XGTACX_site2983]” was tested, and the “gcPBM binding intensity (ln)” value was 11.3 ± 0.93.
“ACAAAATTTACAAAATGTACAAAGTATGTGTTTTAT [XGTACX_site6462]” was tested, and the “gcPBM binding intensity (ln)” value was 10.7 ± 0.36.
In the case of “CCAAAAAATATATGTAGTACTACATTATTAAATATG [XGTACX_site5128]”, the “gcPBM binding intensity (ln)” value is reported as 11.6 ± 0.83.
“TAATTTACACCTACGTGTACACACAAAAATATGTTT [XGTACX_site1868]” was tested, and the “gcPBM binding intensity (ln)” value was 11.6 ± 0.95.
With “TAAAAAAAATACAAAAGTACACAAAATTATACGTTA [XGTACX_site4656]” the “gcPBM binding intensity (ln)” value was 11.5 ± 0.96.
For “TAATGGTATAAAAAATGTACATGTTTTTTTACAATT [XGTACX_site4285]”, the “gcPBM binding intensity (ln)” value was 11.2 ± 0.54.
With “TAATAAATCAAATGCACACACACAAAAAAAAAAAAA [CACACA_site161]” the “gcPBM binding intensity (ln)” value was 10 ± 0.49.
In the case of “GTATATATATTTGTACGTACATATTGTTGTAAACAC [XGTACX_site8833]”, the “gcPBM binding intensity (ln)” value is reported as 11.7 ± 0.71.
“ATTTTTCTAAAATACTGTACAAAGGTGCATAAAAAG [XGTACX_site4425]” was tested, and the “gcPBM binding intensity (ln)” value was 11 ± 0.64.
“TTTTTTTTTTTTTTTACACACATTTGAATAACTTTA [CACACA_site6810]” was tested, and the “gcPBM binding intensity (ln)” value was 9.75 ± 0.34.
In the case of “TTTTCATGTTGTAAAGCATGCTTTACTCATAAAAAA [TGCATGCA_site917]”, the “gcPBM binding intensity (ln)” value is reported as 9.95 ± 0.23.
For “ACGTATAATATGTACACACACATATATACAAAAAAA [CACACA_site917]”, the “gcPBM binding intensity (ln)” value was 11.5 ± 1.1.
For “GACATTTGTGAGCTTGAGCCGTCAAACCACTAAATA [CACACA_negctrl_site552]”, the “gcPBM binding intensity (ln)” value was 9.99 ± 0.028.
With “ATACATTCTAATACGTGTACATATATATATATATAT [XGTACX_site1881]” the “gcPBM binding intensity (ln)” value was 11.4 ± 0.81.
With “ACATACATACACCCACGTACGTACCGAAACACCACC [XGTACX_site1212]” the “gcPBM binding intensity (ln)” value was 11.7 ± 1.1.
With “ATAATAATATGTGGGTGTACATATACACATATATAT [XGTACX_site4356]” the “gcPBM binding intensity (ln)” value was 11.3 ± 0.71.
For “ATGGTATCTTTTAGAAGTACATCATGATAATAATTT [XGTACX_site5544]”, the “gcPBM binding intensity (ln)” value was 11.7 ± 0.91.
With “TATTTTTATAAAAACTGTACATAATAAATAAAAATA [XGTACX_site4743]” the “gcPBM binding intensity (ln)” value was 11.1 ± 0.62.
“TTTTGGATACTTCATTTGTCCTGTTTTTTTTTTTTA [CACACA_negctrl_site399]” was tested, and the “gcPBM binding intensity (ln)” value was 10.7 ± 0.37.
“ATCAAATAATAGCAAACACACAAAAAATAAAAAAAA [CACACA_site4146]” was tested, and the “gcPBM binding intensity (ln)” value was 9.96 ± 0.15.
With “TCATTCTTGTGTTTATGTACACATATTTATATTGTA [XGTACX_site710]” the “gcPBM binding intensity (ln)” value was 11.4 ± 0.88.
“GATGATGTTTATTTGTGTACATATTAATACTTAATA [XGTACX_site1902]” was tested, and the “gcPBM binding intensity (ln)” value was 11.4 ± 0.82.
“AAATTAATGTATATGTGAAGCAAGGGATGCGGCAGA [CACACA_negctrl_site406]” was tested, and the “gcPBM binding intensity (ln)” value was 10.2 ± 0.12.
For “CTTTTAATTATAAAATGTACTTAAAAATAATAATAC [XGTACX_site635]”, the “gcPBM binding intensity (ln)” value was 11.1 ± 0.88.
For “TAATATATTAATATATGTACGTATTTTTATTAATAT [XGTACX_site5346]”, the “gcPBM binding intensity (ln)” value was 11.6 ± 0.93.
“CATCTAAATTGTAGTTGTACACCTTAATCTTATTAC [XGTACX_site7547]” was tested, and the “gcPBM binding intensity (ln)” value was 11.7 ± 0.83.
For “TATACAAAATAACTAGCACACATATGTATAAACATA [CACACA_site9236]”, the “gcPBM binding intensity (ln)” value was 10.2.
For “AATAATTATAAAAAATGTACAAAAAAAAAAAAAAAA [XGTACX_site3681]”, the “gcPBM binding intensity (ln)” value was 10.5 ± 0.83.
“ATATAAACATGTTTGTGTACGTAATATGAAAAATAA [XGTACX_site8157]” was tested, and the “gcPBM binding intensity (ln)” value was 11.7 ± 1.
“TGCTGTATATTTTTCTGTACACATTTATATATTCCA [XGTACX_site6244]” was tested, and the “gcPBM binding intensity (ln)” value was 11.6 ± 0.87.
For “AAAAAAAAAAAACATACACACATACATACAGATATA [CACACA_site4681]”, the “gcPBM binding intensity (ln)” value was 9.94 ± 0.13.
With “TTTTTTTTTCCCGTAAATATTGAGACAACCATAATG [CACACA_negctrl_site41]” the “gcPBM binding intensity (ln)” value was 10.6 ± 0.54.
In the case of “TTTGCCCAAAAAGGTACACACCACAATGTACATAAA [CACACA_site4599]”, the “gcPBM binding intensity (ln)” value is reported as 11.9 ± 1.1.
For “TATTCATAATTTTAATGTACAAAATGGTTTGTAATA [XGTACX_site8493]”, the “gcPBM binding intensity (ln)” value was 10.6 ± 0.33.
In the case of “ATAAAATATAAAAATTGTACGATAATAATAGTAGGA [XGTACX_site8951]”, the “gcPBM binding intensity (ln)” value is reported as 10.8 ± 0.36.
In the case of “CAAATAAAAATAAGGAGTACAATTAAAAAAGGAAGG [XGTACX_site4366]”, the “gcPBM binding intensity (ln)” value is reported as 11.6 ± 0.91.
In the case of “TTGTTTAAGTCACGAACACACATATATCATCAATTT [CACACA_site986]”, the “gcPBM binding intensity (ln)” value is reported as 10.11 ± 0.071.
In the case of “ATACATATACACATATGTACATATGAAAAGAAAAAT [XGTACX_site6445]”, the “gcPBM binding intensity (ln)” value is reported as 11.1 ± 0.64.
In the case of “AAAACAAACATTACACGTACAAAACAAGTTATAGAC [XGTACX_site6320]”, the “gcPBM binding intensity (ln)” value is reported as 11.4 ± 0.74.
With “GATTATATATGAAAATGTACAAATATATATATATAT [XGTACX_site5963]” the “gcPBM binding intensity (ln)” value was 10.8 ± 0.28.
In the case of “ATTTTAGATGAAAAAGCACACAACATATATATATAT [CACACA_site2295]”, the “gcPBM binding intensity (ln)” value is reported as 10.2 ± 0.43.
With “ATGCGTTTAGCAAAAAGTACATATATATATAATATT [XGTACX_site1928]” the “gcPBM binding intensity (ln)” value was 11.2 ± 0.73.
With “TTTTTTAAAAATAACTGTACAGAGGCTGTTAGGATA [XGTACX_site2521]” the “gcPBM binding intensity (ln)” value was 11 ± 0.4.
In the case of “AAACGTGCGTATATGTGTACGCATATATATATATAT [XGTACX_site5252]”, the “gcPBM binding intensity (ln)” value is reported as 11.6 ± 1.
In the case of “AATCATTTATGGAAAGCATGCTAAATTAGAGTATAC [TGCATGCA_site172]”, the “gcPBM binding intensity (ln)” value is reported as 10.03 ± 0.064.
“ATATAAATAAATATATGTACACACACAAATATATAC [XGTACX_site3950]” was tested, and the “gcPBM binding intensity (ln)” value was 11.4 ± 0.73.
In the case of “AAATTAAAATAAAATAGTACATATATTTATATTTTT [XGTACX_site1687]”, the “gcPBM binding intensity (ln)” value is reported as 11.1 ± 0.69.
In the case of “ATATAAATATTTATTAGTACACATTAGTGTAGTTTT [XGTACX_site4493]”, the “gcPBM binding intensity (ln)” value is reported as 11.5 ± 0.88.
For “ATATATTCATTTTTATGTACGTAAATTGTAAATTGG [XGTACX_site8242]”, the “gcPBM binding intensity (ln)” value was 11.6 ± 0.92.
With “TTTTTTTCTTTTTGAGGTACGCATTATTTTATTTGT [XGTACX_site6996]” the “gcPBM binding intensity (ln)” value was 11.3 ± 0.79.
For “ATAAAATAAAAAAGTAGTACACACTTCACGATATTT [XGTACX_site8289]”, the “gcPBM binding intensity (ln)” value was 11.5 ± 0.84.
“AAGGAAATATAATATACACACATAAGTGTACTTATA [CACACA_site4030]” was tested, and the “gcPBM binding intensity (ln)” value was 11.6 ± 1.1.
With “AAGGTGGGAAAAAATAGTACACAACAAAAATGTATG [XGTACX_site8741]” the “gcPBM binding intensity (ln)” value was 11.7 ± 1.
